# In the supplement of paper PMC13380429:
# Assays:
# [1] = system: Vero E6 infected with SARS-CoV-2; experiment: morphology score (similarity to uninfected cells); higher = more like uninfected cells; details: 24 h
# [2] = system: Vero E6 infected with SARS-CoV-2; experiment: SARS-CoV-2 infection rate relative to infected DMSO; higher = more infection, active = 60 or less; details: 24 h
Compound,morphology score [1],SARS-CoV-2 infection rate [2]
C=CCc1cccc(/C=N/NC(=O)CN2CCN(Cc3ccccc3)CC2)c1O (0.833333 µM),0.152,100% (inactive)
NCCCCCNCC12CC3CC(CC(C3)C1)C2 (10 µM),0.229,97.5% (inactive)
Nc1c2ccccc2nc2ccccc12 [9-aminoacridine] (0.833333 µM),0.102,106% (inactive)
CC(C)c1cnn2c(NCc3ccccc3)cc(NCCCCCCN)nc12 (10 µM),0.714,41% (active)
CN(C)c1nc(N)c(C(=O)Nc2cccnc2)nc1Cl (10 µM),0.226,79% (inactive)
O=C(O)[C@H](Cc1ccccc1)NCc1ccc(Cl)cc1 (10 µM),0.0118,102% (inactive)
Cc1nc(-c2cn3c(n2)-c2ccc(-c4cnn(C(C)(C)C(N)=O)c4)cc2OCC3)n(C(C)C)n1 [taselisib] (0.833333 µM),-0.0504,98.5% (inactive)
CCN(CCO)CCCC(C)Nc1ccnc2cc(Cl)ccc12 (stereo not drawn) [hydroxychloroquine] (10 µM),0.362,88% (inactive)
CCNC(=O)c1n[nH]c(-c2cc(Cl)c(O)cc2O)c1-c1ccc(OC)cc1 (10 µM),0.0403,104% (inactive)
CC(=O)c1c(C)c2cnc(Nc3ccc(N4CCNCC4)cn3)nc2n(C2CCCC2)c1=O [palbociclib] (10 µM),0.0925,108% (inactive)
CCOC(=O)Nc1ccc2c(c1)N(C(=O)CCN(CC)CC)c1ccccc1S2 [ethacizin] (10 µM),0.00909,112% (inactive)
CSCC[C@H](NC(=O)[C@H](CC(C)C)NC(=O)[C@@H](Cc1c[nH]c2ccccc12)NC(=O)[C@H](Cc1ccccc1)N(C)C(=O)[C@@H](Cc1c[nH]c2ccccc12)NC(=O)[C@@H](N)CCCNC(=N)N)C(N)=O [antagonist-g] (10 µM),-0.124,114% (inactive)
C/C(=C\CNc1ncnc2[nH]cnc12)CO [zeatin] (10 µM),-0.0215,106% (inactive)
NC(=O)OCCCc1ccccc1 [phenprobamate] (10 µM),0.0438,102% (inactive)
COC(=O)C1=CO[C@@H](O)[C@@H]2C(CO)=CC[C@H]12 [genipin] (10 µM),0.291,112% (inactive)
N#Cc1ccnc(N2C(=O)CC[C@H]2C(=O)N(c2cncc(F)c2)[C@H](C(=O)NC2CC(F)(F)C2)c2ccccc2Cl)c1 [ivosidenib] (10 µM),0.219,91.5% (inactive)
CCCNCC(O)COc1ccccc1C(=O)CCc1ccccc1 (stereo not drawn) [propafenone] (0.833333 µM),-0.109,110% (inactive)
COC1CCN(C(=O)c2cc(Cc3n[nH]c(=O)c4ccccc34)ccc2F)CC1 (10 µM),0.118,103% (inactive)
C=CC1=C(C)C2=CC3=NC(=C(CC(=O)O)C4=NC(=C(C)C4=C(O)O)C=c4[nH]c(c(C)c4CC)=CC1=N2)C(CCC(=O)O)C3C (stereo not drawn) [chlorophyllin] (10 µM),0.148,94% (inactive)
CC(C)c1nc(CN(C)C(=O)N[C@H](C(=O)N[C@@H](Cc2ccccc2)C[C@H](O)[C@H](Cc2ccccc2)NC(=O)OCc2cncs2)C(C)C)cs1 [ritonavir] (10 µM),0.0318,104% (inactive)

Compound,morphology score [1],SARS-CoV-2 infection rate [2]
C[C@@]12CC[C@@H]3[C@@](CC[C@H]4[C@@]3(C)CCC[C@@]4(C)C(=O)O)(CC1=O)C2 [isosteviol] (10 µM),0.144,100% (inactive)
Cc1sc(N)c(C(=O)c2cccc(C(F)(F)F)c2)c1C (10 µM),-0.0662,99% (inactive)
C/C(=C\C(N)C(=O)O)CP(=O)(O)O (stereo not drawn) (10 µM),0.064,110% (inactive)
C[C@H]1[C@@H](O)O[C@@H]2O[C@@]3(C)CC[C@H]4[C@H](C)CC[C@@H]1[C@@]24OO3 (10 µM),0.225,84% (inactive)
O=C(O)CCc1ccc(NCc2cccc3c2CCCN3CCOc2ccccc2)cc1F (10 µM),-0.0144,110% (inactive)
CN1C2C=C(c3sccc3Br)CC1CC2 (stereo not drawn) (10 µM),0.427,69.5% (inactive)
COc1ccc(C2(O)CCC(N3CC[C@@H](NC(=O)CNC(=O)c4cccc(C(F)(F)F)c4)C3)CC2)cn1 (stereo partly drawn) (10 µM),-0.0197,105% (inactive)
OC[C@H]1O[C@@H](Oc2cc3c(O)cc(O)cc3[o+]c2-c2ccc(O)c(O)c2)[C@H](O)[C@@H](O)[C@@H]1O [kuromanin] (10 µM),-0.129,110% (inactive)
CCCCc1cc2ccccc2c(OCCN(C)C)n1 [dimethisoquin] (10 µM),0.41,71.5% (inactive)
OC(CCCN1CCCCC1)(c1ccccc1)c1ccccc1 [diphenidol] (10 µM),-0.109,104% (inactive)
C=C[C@H]1CN2CC[C@H]1CC2C(OC(=O)OCC)c1ccnc2ccc(OC)cc12 (stereo in doubt) [quinine-ethyl-carbonate] (10 µM),0.215,99% (inactive)
O[C@H]1CC[C@H](Nc2ncc3nc(Nc4c(F)cc(F)cc4F)n([C@H]4CCOC4)c3n2)CC1 (0.833333 µM),0.103,101% (inactive)
Cc1cc(C(C)(C)CC(C)(C)C)ccc1OCCOCC[N+](C)(C)Cc1ccccc1 [methylbenzethonium-chloride] (10 µM),-0.0681,101% (inactive)
C[C@H](Cc1ccc(OCC(=O)O)cc1)NC[C@H](O)c1cccc(Cl)c1 (10 µM),-0.0663,107% (inactive)
COc1cc(C(=O)N(CC[C@H]2CCCN2C)C/C(C)=C/c2ccccc2F)cc(OC)c1OC (racemic) (10 µM),0.055,108% (inactive)
CN(Cc1ccccc1)C(=O)[C@H](Cc1ccc2ccccc2c1)NC(=O)[C@@H]1C[C@@H](O)CN1C(=O)c1cn(C)c2ccccc12 (10 µM),0.179,104% (inactive)
Cc1ccccc1C(=O)c1ccc(Nc2ccc(Br)cc2N)cc1Cl (10 µM),-0.138,102% (inactive)
O=C(O)c1cc(O)c2c3nc4ccccc4oc-3cc(=O)c2n1 [pirenoxine] (10 µM),0.0951,102% (inactive)
CCN(CC)CC#CCOC(=O)C(O)(c1ccccc1)C1CCCCC1 (stereo not drawn) [oxybutynin] (10 µM),0.299,98% (inactive)
COc1cc(OCc2cccc(-c3ccccc3)c2C)cc(OC)c1CN1CCCC[C@H]1C(=O)O [PD1-PDL-inhibitor-1] (10 µM),0.00556,95% (inactive)

Compound,morphology score [1],SARS-CoV-2 infection rate [2]
O=c1[nH]cnc2c([C@@H]3N[C@H](CO)[C@@H](O)[C@H]3O)c[nH]c12 [forodesine] (10 µM),0.155,103% (inactive)
CC(C)S(=O)(=O)NC[C@H](C)c1ccc(-c2ccc(CCNS(C)(=O)=O)cc2)cc1 [mibampator] (10 µM),0.146,93% (inactive)
O=C(c1c2ccccc2cc2ccccc12)N1CCC(N2CCC[C@@H](C(=O)N3CCOCC3)C2)CC1 (10 µM),0.0309,93.5% (inactive)
COc1ccccc1OCC(O)CN1CCN(CC(=O)Nc2c(C)cccc2C)CC1 (stereo not drawn) [ranolazine] (10 µM),0.0908,101% (inactive)
CC(C)Nc1cc(-c2c[nH]c(C(=O)N[C@H](CO)c3cccc(Cl)c3)c2)c(Cl)cn1 (0.833333 µM),-0.017,109% (inactive)
Cc1cc(OCC(=O)O)cc(C)c1Cc1ccc(O)c(C(C)C)c1 [sobetirome] (10 µM),0.0763,103% (inactive)
CC(C)(S)C(N)C(=O)O (stereo in doubt) [penicillamine-(racemic)] (10 µM),0.0971,100% (inactive)
CC[C@@H]1/C=C(\C)C[C@H](C)C[C@H](OC)[C@H]2O[C@@](O)(C(=O)C(=O)N3CCCC[C@H]3C(=O)O[C@H](/C(C)=C/[C@@H]3CC[C@@H](O)[C@H](OC)C3)[C@H](C)[C@@H](O)CC1=O)[C@H](C)C[C@@H]2OC [ascomycin] (10 µM),0.0662,100% (inactive)
c1ccc(COCCCc2c[nH]cn2)cc1 [proxyfan] (10 µM),-0.149,115% (inactive)
COc1cc2c(cc1OC)-c1c(C)c3ccc(OC)c(OC)c3c[n+]1CC2 [dehydrocorydaline] (10 µM),0.0289,104% (inactive)
NC(=O)CCCCC1CCSS1 (stereo not drawn) [lipoamide] (10 µM),-0.0248,108% (inactive)
CC(=O)SCCC(=O)N1[C@H](C)CCC[C@@H]1C(=O)O [methiopril] (10 µM),0.0927,102% (inactive)
Cn1c(=O)c2[nH]c(Br)nc2n(C)c1=O [pamabrom] (10 µM),0.0536,101% (inactive)
CO[C@H]1C[C@H](O[C@@H]2/C(C)=C/C[C@@H]3C[C@@H](C[C@]4(CC[C@H](C)[C@@H](C5CCCCC5)O4)O3)OC(=O)[C@@H]3C=C(C)/C(=N/O)[C@H]4OC/C(=C\C=C\[C@@H]2C)[C@]43O)O[C@@H](C)[C@@H]1O [selamectin] (10 µM),0.602,71% (inactive)
CCN(CC)Cc1ccc(C(=O)N(CCc2ccccc2OC)[C@@H]2CCNC2)cc1 (10 µM),0.0144,98.5% (inactive)
CCn1cc(C(=O)O)c(=O)c2ccc(-c3ccncc3)cc21 [rosoxacin] (10 µM),0.148,112% (inactive)
CS(=O)(=O)c1ccc(-c2cn3ccccc3n2)cc1 [zolimidine] (10 µM),0.211,85% (inactive)
CCN1CCCC1CNC(=O)c1cc(S(N)(=O)=O)ccc1OC (stereo not drawn) [sulpiride] (10 µM),-0.0261,105% (inactive)
CN(C)[C@@H]1C(O)=C(C(N)=O)C(=O)[C@@]2(O)C(O)=C3C(=O)c4c(O)ccc(Cl)c4[C@@H](O)[C@H]3C[C@@H]12 [demeclocycline] (10 µM),0.0306,96% (inactive)
